{"source": "PubChem BioAssay AID1259343", "about": "(VanderVen Lab, College of Veterinary Medicine, Cornell …, 2017)", "note": "Out of some 6,200 compounds screened, about 2,900 (47%) were called active. The set was probably picked from earlier hits. This is one part of the list. Unmarked numbers belong to inactive results. Cut-off read from the data, not from the text of the source: active = inhibition above about 50%; inactive = the rest."}
{"experiment": "Mycobacterium tuberculosis growth inhibition, primary screen (AID 1259343)", "conditions": "inhibition: at 10 µM, hits give high values; outcome: 10 uM"}
{"smiles": "Cn1c(=O)c([N+](=O)[O-])c(N2CCN(CCOc3ccc(Cl)cc3)CC2)c2ccccc21", "inhibition": "38.3%"}
{"smiles": "FC(F)(F)c1ccc(NCc2csc(-c3ccco3)n2)cc1", "inhibition": "89.6% (active)"}
{"smiles": "Cn1nc(C(C)(C)C)cc1NC(=O)c1ccc(C(F)(F)F)cc1", "inhibition": "21.5%"}
{"smiles": "Cc1cccc(C(=O)N2N=C(c3ccccc3)CC2(O)C(F)(F)F)c1O", "note": "(centres undefined)", "inhibition": "49.1%"}
{"smiles": "CCCCc1ccc(N2C(N)=CS/C2=C(/C#N)S(=O)(=O)c2ccccc2)cc1", "inhibition": "89.6% (active)"}
{"smiles": "CC1(C)CC2CC(C)(CN2C(=O)c2cc3c(s2)CCCC3)C1", "note": "(centres undefined)", "inhibition": "47.7%"}
{"smiles": "Cc1cccc(C(=O)Nc2cc(-c3cccs3)nn2-c2nc(C(C)C)cc(=O)[nH]2)c1", "inhibition": "-9.66%"}
{"smiles": "CNc1nnc(SCc2cccc(Cl)c2)s1", "inhibition": "23.8%"}
{"smiles": "O=c1c(Cl)c(Cl)cnn1Cc1cc(-c2cccs2)on1", "inhibition": "99.8% (active)"}
{"smiles": "COc1cccc(OCCN2CCN(c3ncnc4sc5c(c34)CCCC5)CC2)c1", "inhibition": "36.6%"}
{"smiles": "CC1CCN(c2nnc(C(=O)Nc3ccccc3)c3ccccc23)CC1", "inhibition": "24.6%"}
{"smiles": "O=C(Nc1ccc(Oc2cccnc2)cc1)C1CCN(Cc2nccs2)CC1", "inhibition": "88.5% (active)"}
{"smiles": "Nc1nn(C(=O)CC2CCCO2)cc1-c1cccc(Cl)c1", "note": "(centres undefined)", "inhibition": "83.6% (active)"}
{"smiles": "CCCCC1CCC(C(=O)Nc2noc3ncccc23)CC1", "note": "(centres undefined)", "inhibition": "99.3% (active)"}
{"smiles": "CC(C)C1(CNC(=O)c2ccc(Br)s2)CC1", "inhibition": "95.1% (active)"}
{"smiles": "O=c1cnnc(SCc2ccc(C(F)(F)F)cc2)[nH]1", "inhibition": "84.2% (active)"}
{"smiles": "Cc1ccc(-c2csc(N)n2)cc1", "inhibition": "101% (active)"}
{"smiles": "CCOC(=O)CCc1c(C)c2ccc(OCc3ccc(C(=O)OC)cc3)c(C)c2oc1=O", "inhibition": "36.8%"}
{"smiles": "CC(C)(C)c1cc(C(=O)CCN2CCOCC2)cc(C(C)(C)C)c1O", "inhibition": "102% (active)"}
{"smiles": "O=C1NC(=O)N(C2CCCCC2)C(=O)C1=CC=Cc1ccco1", "inhibition": "19.5%"}
{"smiles": "Cc1cc(C=C2Sc3ccccc3N2C)cc(C)[n+]1-c1ccccc1", "inhibition": "41.1%"}
{"smiles": "CCCCCCSc1nnc2[nH]c(=O)cc(N)n12", "inhibition": "inactive"}
{"smiles": "Fc1ccc(-c2noc3nc(OCc4ncccn4)ccc23)cc1", "inhibition": "46%"}
{"smiles": "C(=Nn1c(-c2ccco2)csc1=NC1CCCCC1)c1ccccn1", "inhibition": "-7.16%"}
{"smiles": "Cn1c(CNC(=O)Cc2c(Cl)cccc2Cl)n[nH]c1=S", "inhibition": "8.23%"}
{"smiles": "CC(On1nnc2ccc(Cl)cc21)C(=O)NC(=O)NC1CCCCC1", "note": "(centres undefined)", "inhibition": "27.5%"}
{"smiles": "O=C(NCCNc1ncc(C(F)(F)F)cc1Cl)C1Cc2ccccc2S1", "note": "(centres undefined)", "inhibition": "46.4%"}
{"smiles": "CCCCNC(=O)c1cc2sc3ccccc3c2s1", "inhibition": "101% (active)"}
{"smiles": "O=C(Cn1nnc([N+](=O)[O-])n1)c1cccs1", "inhibition": "98.8% (active)"}
